# The full list was thinned out, with hits kept by preference.
# Cruzain Triton = inhibitors of Trypanosoma cruzi cruzain with detergent; P25779; purified cruzain, Z-FR-AMC fluorescence, 0.01% Triton; Potency, µM, without a hit: max response, negative = inhibition, actives largely listed as inhibitors; 0.43% of 200,000 active;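 note: plate controls were neutral wells for no effect and buffer without enzyme for full effect; nearly all actives have a fitted effect of over 40% in size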
#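 Steps: dispense cruzain (1.5 nM final) in acetate buffer pH 5.5 with DTT and 0.01% Triton X-100; pin-transfer compounds; incubate 15 min RT; add Z-FR-AMC (2 uM final); read fluorescence every 30 s, using the 60 s intensity change.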
# Cruzain inh noDet = blocks cruzain activity in detergent-free assay; purified cruzain, Z-FR-AMC fluorescence, no detergent; Potency, µM, for inactives: max response, negative = inhibition, usual class: inhibitors; P25779; 2.3% of 200,000 active;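 note: plate controls were enzyme without inhibitor for no effect and buffer without enzyme for full effect; nearly all actives have a fitted effect of over 40% in size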
#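 Detergent-free condition (0.00005% Triton X-100) in acetate buffer pH 5.5 with DTT. 1.5 nM enzyme and compound were pre-mixed 15 min, then 2 uM Z-FR-AMC substrate added; reaction progress from fluorescence change between first and third reads (60 s).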
# Giardia FBPA inh-1 = inhibitors of Giardia lamblia fructose-1,6-bisphosphate aldolase; A8B2U2; purified Giardia FBPA; Potency, µM (titrated, usually from 59.6 µM), for the others: at the top dose activity, negative = inhibition, usual class: inhibitors; 0.71% of 290,000 active; AID 2451; note: nearly all actives have a fitted effect of over 55% in size
# Target sequence (A8B2U2 whole entry, looked up): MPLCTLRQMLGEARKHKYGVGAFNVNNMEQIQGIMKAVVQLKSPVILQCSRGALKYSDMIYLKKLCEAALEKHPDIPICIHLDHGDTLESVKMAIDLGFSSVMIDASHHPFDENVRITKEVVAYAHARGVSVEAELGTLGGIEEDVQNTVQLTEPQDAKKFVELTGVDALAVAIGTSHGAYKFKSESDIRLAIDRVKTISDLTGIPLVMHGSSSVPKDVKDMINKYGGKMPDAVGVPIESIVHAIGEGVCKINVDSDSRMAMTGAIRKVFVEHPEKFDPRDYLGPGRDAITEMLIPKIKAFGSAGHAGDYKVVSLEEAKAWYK
#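 Giardia FBPA (40 nM reagent) was preincubated 10 min at RT with compound (up to 57.5 uM final), then substrate plus GAPDH/TPI/NAD/arsenate coupling system with diaphorase/resazurin was added; resorufin fluorescence (525/598 nm) was read after 20 min.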
# Giardia growth = inhibitors of Giardia lamblia growth. shares compounds with Giardia FBPA inh-1. Giardia lamblia trophozoite growth inhibition. 5% of 1,500 active. Potency, µM (titrated, usually from 57.5 µM), for the others: at the highest dose activity change, negative = inhibition, most hits filed as inhibitors;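 note: trophozoites exposed to compound for 48 h at 37 °C; nearly all actives have a fitted effect of over 70% in size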
# Mammalian tox = mammalian cytotoxicity of Giardia aldolase inhibitor hits. shares compounds with Giardia FBPA inh-1. mammalian cell viability counter-screen, qHTS. Potency, µM (highest dose often 57.5 µM), for inactives: at the highest dose viability change, negative = toxicity, most hits filed as inhibitors. 4% of 1,500 active. AID 2786;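 note: Chinese hamster ovary cells used as mammalian cytotoxicity surrogate; viability measured as cellular ATP by luminescence; compound exposure lasted 48 h before reading; nearly all actives have a fitted effect of over 60% in size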
# Giardia FBPA inh-2 = confirmation of Giardia fructose-bisphosphate aldolase inhibitors | shares compounds with Giardia FBPA inh-1 | purified Giardia aldolase enzyme activity, qHTS | Potency, µM (highest dose often 57.5 µM), inactives show top-dose activity change, negative = inhibition, hits mostly inhibitors | 5% of 1,500 active; note: nearly all actives have a fitted effect of over 45% in size
# Rabbit aldolase = blocks rabbit muscle aldolase in Giardia aldolase selectivity test; shares compounds with Giardia FBPA inh-1; Rabbit muscle FBPA enzyme inhibition, selectivity counter-screen; Potency, µM (top dose mostly 57.5 µM), for inactives: top-dose activity, negative = inhibition, hits mostly inhibitors; 4% of 1,500 active; AID 2794; note: nearly all actives have a fitted effect of over 60% in size
# Target sequence (P00883 whole entry, looked up): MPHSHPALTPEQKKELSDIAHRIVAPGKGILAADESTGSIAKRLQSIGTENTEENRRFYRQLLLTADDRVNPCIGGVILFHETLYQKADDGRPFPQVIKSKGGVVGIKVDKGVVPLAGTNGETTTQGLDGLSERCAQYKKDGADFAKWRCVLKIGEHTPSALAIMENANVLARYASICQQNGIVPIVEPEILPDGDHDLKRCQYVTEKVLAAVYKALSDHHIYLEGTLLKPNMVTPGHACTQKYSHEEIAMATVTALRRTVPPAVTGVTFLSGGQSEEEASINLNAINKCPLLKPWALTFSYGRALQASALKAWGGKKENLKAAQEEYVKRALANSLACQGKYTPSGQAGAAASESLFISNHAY
# GAPDH coupling = counter-screen for Giardia aldolase inhibitors: GAPDH coupling enzyme | shares compounds with Giardia FBPA inh-1 | 6% of 1,500 active | Potency, µM (titrated, usually from 57.5 µM), for the others: top-dose activity change, negative = inhibition, actives largely listed as inhibitors | AID 2795 | GAPDH coupling enzyme counterscreen, biochemical, qHTS; note: nearly all actives have a fitted effect of over 55% in size
# * marks the source's active call; other numbers are inactive results; ? = inconclusive; · = no result shown; [ ] = dose if it differs, or a comment. Calls come from the whole dose curve; as a rule, active = well fitted curve in the direction sought with a large enough effect; inconclusive = small, poorly fitted or top-dose-only effect, or another doubt; inactive = no such curve, though single readings can be large; an effect the other way counts as inactive or inconclusive. Unless noted, % is set by controls: 0 for no effect and ±100 for the full control effect; potency is the fitted concentration of half-maximal effect.
SMILES,Cruzain Triton,Cruzain inh noDet,Giardia FBPA inh-1,Giardia growth,Mammalian tox,Giardia FBPA inh-2,Rabbit aldolase,GAPDH coupling
COc1ccc(CN2CCN(Cc3ccccc3F)CC2)c(OC)c1,·,·,13µM*,19%,0%,-3%,7%,-14%
COc1ccc(SCC(CC(C)C)N2CCN(CCc3ccccc3)CCC2=O)cc1 (stereo not drawn),·,·,0%,·,·,·,·,·
CCC(C)(C)C(=O)O[C@@H]1C[C@@H](C)C=C2C=C[C@H](C)[C@H](CC[C@@H]3C[C@@H](O)CC(=O)O3)[C@H]21,-3%,?,-11%,·,·,·,·,·
CCOC(=O)c1cccc(NC(=O)c2cc3c(=O)n(C)c4ccccc4c3n2C)c1,1%,13%,·,·,·,·,·,·
CC(=O)c1ccccn1,6%,-7%,·,·,·,·,·,·
CC(=O)NCCCC[C@H](NC(=O)OC(C)(C)C)C(=O)Nc1ccc2c(C(F)(F)F)cc(=O)oc2c1,·,·,0%,·,·,·,·,·
N[C@@H](CSC1(c2ccc(Cl)cc2)c2ccccc2-c2ccccc21)C(=O)O,-4%,1%,·,·,·,·,·,·
CCCOc1ccc(CNC(=O)c2oc3ccc4c(c3c2C)C(=O)CC(C)(CC)O4)cc1 (stereo not drawn),-7%,-21%,·,·,·,·,·,·
COc1ccc(CCNC(=O)Cn2c(=O)n(-c3cc(OC)c(OC)c(OC)c3)c(=O)c3ccccc32)cc1OC,0%,-8%,·,·,·,·,·,·
Cc1ccc(/C=N/c2sc3c(c2C#N)CCC3)s1,-3%,-4%,-4%,·,·,·,·,·
CCCOc1ccccc1C(=O)Nc1ccc(-c2nc3ccc(C)cc3s2)cc1,-1%,10%,·,·,·,·,·,·
CC(=O)C1=C(c2ccc(Cl)c(Cl)c2)N(C(C)=O)n2cnnc2S1,?,-27%,·,·,·,·,·,·
CN(C)c1ccc(N/C=C/C(=O)C(C)(C)C)cc1,-3%,0%,14µM*,?,-17%,-49%,?,-21%
Cc1cc(C)n2c(=S)[nH]nc2n1,0%,-6%,2.2µM*,-5%[38.3 µM],3%,-1%,?,-19%
Cn1c(=O)c2c(ncn2Cc2ccccc2)n(C)c1=O,0%,-2%,5%,·,·,·,·,·
Cc1ccc(C(=O)c2oc3ccccc3c2NC(=O)c2cc(-c3ccccc3O)n[nH]2)cc1,0%,?,4%,·,·,·,·,·
N=C1/C(=C/c2coc3ccccc3c2=O)C(=O)N=C2SC(c3ccco3)=NN12,·,·,16µM*,-14%,4%,-2%,6%,11%
Nc1cccc2[nH]c(C(F)(F)F)nc12,·,·,20µM*,-22%,?,?,-13%,-24%
C#CCCCO/N=C1/C[C@@H](O)[C@@H](O)[C@@H]2[C@@H]3C(=O)N(CCC(=O)OCC)C(=O)[C@H]3CC[C@H]12,·,·,0%[12.9 µM],·,·,·,·,·
O=C(O)CNC(=O)CC1S/C(=N/N=C2\CSC(=O)N2)NC1=O (stereo not drawn),·,·,5.6µM*,13%[38.3 µM],4%,-10%,8%,-8%
O=C(NCc1ccc(F)cc1)c1ccc(CS(=O)Cc2ccc(Cl)cc2)o1 (stereo not drawn),4%,23%,·,·,·,·,·,·
COc1ccc2cc3cc(C(=O)NCCN4CCc5ccccc5C4)sc3nc2c1,-11%,4%,16µM*,20%[10.4 µM],-7%,-9%,4%,4%
Nc1nc(-c2cccc(F)c2)cs1,·,·,11µM*,20%[10.4 µM],-5%,5%,5%,13%
Cc1ccc(NC(=O)CN(C)C(=O)COc2cccc3cccnc23)cc1,-4%,-15%,11µM*,-37%,6%,13µM*,?,?
CSc1ccc(CNC(=O)c2ccccc2NC(=O)c2nsc3ccccc23)cc1,2%,-4%,·,·,·,·,·,·
SMILES,Cruzain Triton,Cruzain inh noDet,Giardia FBPA inh-1,Giardia growth,Mammalian tox,Giardia FBPA inh-2,Rabbit aldolase,GAPDH coupling
CCOc1ccccc1NS(=O)(=O)c1c(C)noc1C,-2%,-3%,13µM*,-28%,0%,?,?,40µM*
CCN1CCN(CC(=O)Nc2nc3ccccc3s2)CC1,·,·,10µM*,-22%,-5%,2%,8%,3%
COc1cc(/C=N/Nc2nc(C)cc(C)n2)cc(OC)c1OC,·,·,16µM*,6%,2%,2%,0%,10%
O=C(COc1ccc(Cl)cc1)NCCc1csc(-c2ccc(C(F)(F)F)cc2)n1,-8%,?,·,·,·,·,·,·
Cc1nn(-c2ccc(N3CCCC3)nn2)c(C)c1CCC(=O)N1CCN(c2ccccc2)CC1,-1%,-15%,·,·,·,·,·,·
CCN(CC(=O)Nc1ccc(NC(C)=O)cc1)CC(=O)Nc1cccc(Cl)c1,·,·,-5%,·,·,·,·,·
c1ccc(CN2CN=C(Nc3nc4ccccc4s3)NC2)cc1,?,-8%,0%,·,·,·,·,·
Oc1ccccc1Nc1nc2ccccc2n2nnnc12,-4%,?,·,·,·,·,·,·
Cc1cc(C)cc(N2C(=O)CC(Sc3ncn[nH]3)C2=O)c1 (stereo not drawn),·,·,20µM*,22%,-4%,4%,4%,11%
O=S(=O)(c1ccc(F)cc1)N1CCC(n2c(C(F)(F)F)nc3cccnc32)CC1,-2%,-10%,·,·,·,·,·,·
c1c[nH]cn1,3%,5%,·,·,·,·,·,·
COC(=O)c1ccc(OCCOc2ccccc2)cc1,-5%,0%,2%,·,·,·,·,·
O=C(N/N=C/c1ccc2cccnc2c1)c1nc2ccccc2c(=O)[nH]1,·,·,-17%,·,·,·,·,·
Cc1ccc(OCC(=O)N(Cc2ccc(N(C)C)cc2)CC2CCCO2)cc1C (stereo not drawn),-3%,14%,·,·,·,·,·,·
CCOC(=O)N=Nc1c(O)n(CC(=O)OC)c2ccccc12,·,·,-1%,·,·,·,·,·
CC(=O)Oc1c2c(c(CC=C(C)C)c3c1C(=O)C1=CC4CC5C(C)(C)OC(C/C=C(\C)C(=O)O)(C4=O)[C@]15O3)OC(C)(CCC=C(C)C)C=C2 (stereo partly drawn),-13%,27%,-10%,·,·,·,·,·
Cc1cc(C)n(-c2nc(C)c(C)c(=O)n2CC(=O)Nc2cccc([N+](=O)[O-])c2)n1,-3%,3%,·,·,·,·,·,·
CN1CCN(CC(=O)Nc2ccc(S(=O)(=O)N(C)C)cc2)CC1,·,·,14µM*,?,-10%,5%,-4%,1%
Cc1nn(-c2ccc(S(=O)(=O)O)cc2)c(O)c1N=Nc1ccc(-c2ccc(N=Nc3ccc4c(S(=O)(=O)O)cc(S(=O)(=O)O)c(N)c4c3O)c(O)c2)cc1O.[Cu].[Cu],-6%,1%,·,·,·,·,·,·
Cc1nnc(NC(=O)CN2CC(C)OC(C)C2)s1 (stereo not drawn),·,·,2.5µM*,-5%[38.3 µM],-7%,0%,2%,4%
COc1ccc(C(=O)NCC(=O)OCC(=O)NC2CCCC2)cc1,·,·,1%,·,·,·,·,·
COc1ccc(C(C)=O)cc1CSc1nc2ccccc2c(=O)n1-c1ccccc1,-10%,-20%,-3%,·,·,·,·,·
Cc1ccc(CNS(=O)(=O)c2ccc3[nH]c4c(c3c2)CCCCC4)cc1,-20%,-11%,·,·,·,·,·,·
O=C(Nc1nnc(C2=COCCO2)o1)c1ccc(Cc2ccccc2)cc1,·,·,18µM*,?,-3%,2%,8%,-3%
CO[C@H]1COC(=O)C/C=C\[C@H](C)[C@@H](OC)COC(=O)[C@@H](C)COC(=O)C/C=C\[C@@H]1C,·,·,0%[12.9 µM],·,·,·,·,·
COc1cccc(C(=O)NC(=S)Nc2ccc(N(C)C)cc2)c1,-12%,-7%,-5%,·,·,·,·,·
Cc1oc(C)c2c(=O)cc(-c3ccc4c(c3)OCO4)cc(OC(=O)c3ccccc3Cl)c12,-2%,-4%,·,·,·,·,·,·
Cc1ccc(N2CC3=C(C2=O)C(c2ccc(Br)cc2)NC(=O)N3C)cc1 (stereo not drawn),-1%,2%,·,·,·,·,·,·
O=C(O)c1cccc2[nH]c(C(F)(F)F)nc12,7%,-3%,-25%,·,·,·,·,·
COC(=O)CSC1=C(C#N)C(c2ccc(C)cc2)C2=C(CCCC2=O)N1 (stereo not drawn),-3%,3%,-17%,·,·,·,·,·

# Screens as filed in PubChem.
